Screening results from PubChem BioAssay.
An excerpt weighted towards active compounds, which were near 18% of everything screened.
TDP1 cell CPT: DT40-hTDP1 cell growth loss with CPT; actives 12% (n = 420,000); AID 686979; Potency, µM (doses to about 46.2 µM), for the others: at the top dose activity change, negative = growth inhibition, hits mostly inhibitors; chicken DT40 Tdp1-/-;hTDP1 cells + 20 nM CPT, ATP luminescence, 48 h; further: potency means the concentration at half of the fitted maximal effect; on the % scale 0 is the no-effect control and ±100 the full control effect; nearly all actives have a fitted effect of over 55% in size
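Chicken DT40 Tdp1-/- cells complemented with human TDP1, 400 cells/well, exposed to compounds plus 20 nM camptothecin for at least 48 h at 37 C; viability read as ATP content by CellTiter-Glo luminescence.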
HepG2 tox: counter-screen for TGF-b inhibitors: cytotoxicity in HepG2 cells; Potency, µM (top dose mostly 46.1 µM), for the others: at the highest dose activity change, negative = cytotoxicity, hits mostly cytotoxic; actives 0.76% (n = 410,000); HepG2 CAGA-GFP viability, ATP luminescence, 18 h; further: potency means the concentration at half of the fitted maximal effect
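CellTiter-Glo luminescence gave cytotoxicity after 18 hours at 37 degrees C. The cells were HepG2 CAGA-GFP in 1% FBS DMEM, stimulated with 500 pg/mL TGF-beta after compound addition. %Activity was normalised to no-cell wells (complete cell-killing) and DMSO (no toxicity), and curves were fitted and classified.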
TDP1 cell noCPT: qHTS for Inhibitors of human tyrosyl-DNA phosphodiesterase 1 (TDP1): qHTS in cells in absence of CPT | actives 15% (n = 420,000) | DT40 Tdp1-/- hTDP1 cells, no CPT, ATP luminescence, 48 h | Potency, µM (titrated, usually from 46.2 µM), for inactives: top-dose activity change, negative = growth inhibition, actives largely listed as inhibitors | AID 686978, 2013; further: potency means the concentration at half of the fitted maximal effect; on the % scale 0 is the no-effect control and ±100 the full control effect; nearly all actives have a fitted effect of over 55% in size
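Stably hTDP1-transfected Tdp1-null chicken DT40 cells were treated with library compounds minus camptothecin and grown for at least 48 hr at 37 °C, after which cellular ATP was quantified by luminescence.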
TDP1 inh: inhibitors of human tyrosyl-DNA phosphodiesterase TDP1 | Q9NUW8 | recombinant TDP1, AlphaScreen DNA substrate cleavage | Potency, µM (series often up to 130 µM), for the others: top-dose activity change, negative = inhibition, hits mostly inhibitors | actives 0.28% (n = 350,000) | AID 485290; further: potency means the concentration at half of the fitted maximal effect; on the % scale 0 is the no-effect control and ±100 the full control effect; nearly all actives have a fitted effect of over 40% in size
Target sequence (Q9NUW8 whole entry, looked up): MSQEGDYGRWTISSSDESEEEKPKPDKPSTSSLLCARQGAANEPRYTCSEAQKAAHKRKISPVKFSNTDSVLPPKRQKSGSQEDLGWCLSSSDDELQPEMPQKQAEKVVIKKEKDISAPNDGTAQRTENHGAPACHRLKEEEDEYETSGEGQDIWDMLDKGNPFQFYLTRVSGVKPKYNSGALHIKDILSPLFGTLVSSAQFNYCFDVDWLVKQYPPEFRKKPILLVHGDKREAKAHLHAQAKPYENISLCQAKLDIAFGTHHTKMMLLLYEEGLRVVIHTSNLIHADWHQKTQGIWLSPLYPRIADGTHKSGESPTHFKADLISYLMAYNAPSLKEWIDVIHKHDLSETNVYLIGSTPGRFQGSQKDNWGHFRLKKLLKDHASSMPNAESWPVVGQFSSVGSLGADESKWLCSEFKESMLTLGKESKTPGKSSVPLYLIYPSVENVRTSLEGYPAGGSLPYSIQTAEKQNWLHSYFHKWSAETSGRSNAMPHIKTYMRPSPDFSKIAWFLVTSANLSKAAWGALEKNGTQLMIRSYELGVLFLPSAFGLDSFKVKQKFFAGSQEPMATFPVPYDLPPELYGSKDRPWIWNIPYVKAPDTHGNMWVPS
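AlphaScreen read-out: signal falls as enzyme removes the 3' tyrosine-FITC from a 5'-biotinylated DNA oligo (15 nM, 5 min, RT). Enzyme was E. coli-made recombinant Tdp1 at 1 nM, exposed to compound for 15 min beforehand; beads 10 ug/ml, 10 min.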
IL-1B inflam inh: inhibitors of inflammasome signaling (IL-1 beta secretion). THP-1 LPS/ATP IL-1B secretion, AlphaLISA, 16 h; active compounds read low. activity change, % at 57.5 µM. actives 4.7% (n = 360,000). AID 743279; in the data active means activity change below about -50%; inconclusive means mostly about -30% to -49%; further: on the % scale 0 is the no-effect control and ±100 the full control effect
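Secreted IL-1B measured by AlphaLISA bead assay after 16 h compound exposure of THP-1 cells; compounds (final up to 57.5 uM) added 1 h before LPS (250 ng/mL) and ATP (1.25 mM) stimulation; lower signal means less secretion.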
TGFb inhibitor: blocks TGF-b signaling. HepG2 CAGA-GFP TGF-b/SMAD3 reporter, GFP fluorescence, 18 h; TGF-beta stimulated, 500 pg/mL final. Potency, µM (titrated, usually from 46.1 µM), for the others: top-dose activity, negative = inhibition, most hits filed as inhibitors. actives 1.2% (n = 410,000); further: potency means the concentration at half of the fitted maximal effect; on the % scale 0 is the no-effect control and ±100 the full control effect; nearly all actives have a fitted effect of over 65% in size
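Read-out: total well GFP (ex488/em500-530) summed from mean per-cell fluorescence. Cells: HEPG2 CAGA-GFP, 1% FBS DMEM, 18 h at 37 degrees C with 500 pg/mL final TGF-beta. Unstimulated wells served as the full-inhibition control; stimulated DMSO wells = 0%.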
* hit, by the source's call; i = inactive; ? = inconclusive; / = not tested or not shown; [ ] = another dose, or the depositor's remark. Unless noted, the call rests on the fitted dose curve; in most records, active means well fitted curve in the direction sought with a large enough effect; inconclusive means small, poorly fitted or top-dose-only effect, or another doubt; inactive means no such curve, though single readings can be large; an effect the other way counts as inactive or inconclusive.

SMILES	TDP1 cell CPT	HepG2 tox	TDP1 cell noCPT	TDP1 inh	IL-1B inflam inh	TGFb inhibitor
COC(=O)[C@H](CCSC)NC(=O)C/C=C\[C@@H](C)CO	/	/	/	6.9%[21 µM]	/	/
Cc1ccc(NC(=O)c2c(C)oc3ccc(O)c(CN4CCCCC4)c23)c(C)c1	11.6µM*	-38.6%	16.4µM*	0.0%	/	-17.2%
CC(C)(C)OC(=O)NCc1ccc(CNC(=O)c2[nH]cnc2C(=O)NCC(=O)OCc2ccccc2)cc1	?	-0.5%	?	/	-0.6	-2.1%
O=C(NCc1ccc(Cl)cc1Cl)c1cccc(N2CCCS2(=O)=O)c1	16.4µM*	-53.3%	?	2.7%	/	?
O=C(NC(=S)N(CCCCO)C1CCCCC1)c1sc2ccccc2c1Cl	16.4µM*	-28.3%	16.4µM*	6.4%	45.8	?
C=CCn1c(=O)c2c(nc3n2CC(C)CN3Cc2ccccc2)n(C)c1=O (configuration not stated)	-18.4%	-38.3%	?	5.0%	-3.4	-15.7%
O=C1NC[C@H](CCCCN2C[C@H](Cc3ccc(O)cc3)N(CCC3CCCCC3)C(=O)C2=O)N(CCc2ccccc2)C1=O	-2.9%	/	2.1%	/	-6.0	/
CC(C)C(C)NC(=O)COc1ccc(OCc2ccccc2)cc1 (configuration not stated)	?	0.5%	?	2.6%	23.2	?
Cc1cccc(Nc2nc(C)nc3c2oc2ccccc23)c1	16.4µM*	-6.5%	?	/	3.6	-21.8%
CN(CC(=O)N1CCN(C2CCCCC2)CC1)S(=O)(=O)c1cccc2nsnc12	-13.7%	-4.4%	-0.1%	0.0%	14.4	25.1%
O=C1OC(Sc2ccccc2)(c2ccccc2)c2ccccc21 (configuration not stated)	-22.2%	-20.1%	?	/	-6.4	?
O=S(=O)(c1ccccc1)N1CCN(Cc2nnc(-c3ccccc3)o2)CC1	-20.4%	-15.8%	?	/	-1.6	-2.1%
CCN(CC(=O)Nc1ccc(NC(C)=O)cc1)c1ccc(C(F)(F)F)cn1	-19.3%	3.55µM*	?	0.0%	-6.5	3.4%
CCc1ccc(/C=C2/SC(=S)N(CCC(=O)Nc3cccc(C(=O)O)c3)C2=O)cc1	0.2%	0.8%	23.3%	28.2µM*	14.3	1.4%
Cc1ccc(C)c(N(CC(=O)Nc2ccccc2C(=O)NCc2ccco2)S(=O)(=O)c2ccccc2)c1	?	-10.7%	16.4µM*	-5.3%	-11.5	24.2%
O=C(NCc1cccnc1)c1ccc2c(c1)N(Cc1ccccc1)CCS2	?	-15.4%	?	10.6%	-21.3	-24.1%
COc1ccccc1C(=O)N/C(=C/c1ccc(Br)cc1)C(=O)N1CCOCC1	-26.5%	3.0%	?	/	8.0	-5.0%
Cc1ccccc1CN1CCC(n2nccc2NC(=O)c2ccc3c(c2)OCO3)CC1	-12.6%	-4.9%	-12.1%	6.9%	?	3.2%
CCOc1ccc(CCNC(=O)c2nn(C)c3c2CS(=O)(=O)c2ccccc2-3)cc1OCC	23.1µM*	1.2%	?	3.4%	?	0.1%
CCCCn1c(O)c2n(c1=O)Cc1ccccc1N=C2c1ccc(C)cc1	-27.1%	-4.6%	-13.8%	/	4.1	-3.9%
Cc1ccc(-c2nnn(CC(=O)N(CC(=O)NC3CCCCC3)c3ccccc3F)n2)o1	-0.9%	-24.2%	-12.5%	0.5%	3.7	-26.0%
Cc1ccc(S(=O)(=O)N2C[C@]3(O)C[C@@H]4C(=O)N(c5ccccc5)C(=O)[C@@H]4C[C@]3(OC(=O)NCc3ccco3)C2)cc1	-0.7%	2.4%	-29.1%	/	13.2	-4.8%
COCCNCCCCSc1ccc(Cl)cc1	14.6µM*	-27.7%	18.4µM*	-1.2%	-6.0	0.7%
CCCCN1C(N)=NC[C@@H]1c1ccccc1	16.4µM*	3.9%	13µM*	/	-12.4	-2.1%
C=CCNC(=S)N1CCN(c2cc3c(cc2F)c(=O)c(C(=O)O)cn3CC)CC1	?	1.4%	?	/	?	-2.9%
SMILES	TDP1 cell CPT	HepG2 tox	TDP1 cell noCPT	TDP1 inh	IL-1B inflam inh	TGFb inhibitor
C[C@H]1CN([C@@H](C)CO)C(=O)c2cc(C#Cc3ccccn3)cnc2O[C@@H]1CN(C)Cc1ccccc1	12.7%	-0.9%	-21.4%	/	-8.9	-1.7%
CCOc1ccc(NC(=O)CSc2nc3c(oc4ccccc43)c(=O)n2-c2ccccc2C)cc1	?	-16.6%	23.1µM*	2.0%	/	0.0%
O=C(NCCC1CCCCN1S(=O)(=O)c1cccs1)C(=O)NCc1ccccc1 (configuration not stated)	14.6µM*	-4.9%	20.6µM*	/	0.0	-34.2%
Cn1cnnc1Sc1ccc(C(=O)OCC(=O)NCC(F)(F)F)cc1[N+](=O)[O-]	-1.2%	9.8%	4.5%	-3.5%	-15.1	10.2%
CCOC(=O)C1CCN(c2nc(C)nc3c2oc2ccccc23)CC1	23.1µM*	23.7%	23.1µM*	5.8%	4.2	5.0%
CCN(CC(=O)Nc1ccc(S(=O)(=O)N2CCCC2)cc1)Cc1ccccc1	16.4µM*	4.4%	?	5.7%	-4.3	-8.9%
COc1ccc(-c2c3c(nc4sc(C(=O)Nc5cc(C)on5)c(N)c24)CCC3)cc1	-21.0%	-3.7%	?	0.0%	-88.3*	19.8%
